TRHR enhancer-1 = allosterically enhances the human TRH receptor; P34981; TRHR cells, fluo-8 calcium fluorescence, EC20 TRH enhancement; enhancement, % at 2 µM; 360,000 tested, 0.66% active; in the data active means enhancement above about 30%; further: 0% is about no effect
Target sequence (P34981 whole entry, looked up): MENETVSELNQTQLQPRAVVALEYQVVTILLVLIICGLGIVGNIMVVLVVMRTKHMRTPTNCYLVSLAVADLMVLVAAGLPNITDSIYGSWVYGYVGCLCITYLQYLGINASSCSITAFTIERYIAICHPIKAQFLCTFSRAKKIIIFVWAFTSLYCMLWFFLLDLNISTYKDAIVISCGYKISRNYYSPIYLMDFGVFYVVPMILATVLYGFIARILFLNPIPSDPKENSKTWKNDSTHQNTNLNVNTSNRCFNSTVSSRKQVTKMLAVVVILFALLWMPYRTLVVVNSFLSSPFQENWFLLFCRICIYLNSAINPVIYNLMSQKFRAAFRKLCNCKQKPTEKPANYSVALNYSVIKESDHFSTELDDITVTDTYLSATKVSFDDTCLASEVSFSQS
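Enhancer read-out: after compound pinning and an initial kinetic agonist-mode read, an EC20 of TRH (10 nM final) was injected and fluo-8 calcium signal (Ex 480/Em 530) followed at 1 s/cycle for 100 cycles in TRHR-expressing cells.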
D1 ag = human D1 receptor agonism; P21728; HEK293 T-REx D1 cells, calcium flux, agonist mode; activation, % at 2 µM; 360,000 tested, 1% active; AID 504660; in the data active means activation above about 30%; further: 0% is about no effect
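Inducible HEK293 T-REx D1 cells, force-coupled to calcium signalling, were plated at 4000 cells/well with tetracycline and held overnight at 30 C. After no-wash calcium dye loading, compound-evoked calcium rise over 180 s flagged agonists.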
D1 potentiator = potentiators of human D1 dopamine receptor | P21728 | HEK293 TREx D1 cells, calcium flux, dopamine EC20 potentiation | potentiation, % at 10 µM | 360,000 tested, 0.036% active | AID 504651; in the data active means potentiation above about 30%; further: 0% is about no effect
D1 antag = human D1 dopamine receptor antagonism. P21728. HEK293 TREx D1 cells, calcium flux, dopamine EC80; hits give low values. activity change, negative = inhibition, % at 10 µM. 360,000 tested, 3.2% active; in the data active means activity change below about -30%; further: on the % scale 0 is the no-effect control and ±100 the full control effect
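Allosteric or orthosteric antagonism assessed as attenuation of the calcium response to EC80 dopamine, added 180 s after compound, in induced HEK293 Trex D1 cells loaded with no-wash calcium dye.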
TRHR agonist-1 = TRH receptor (human) agonism; TRHR cells, calcium flux fluo-8, FDSS agonist mode; activation, % at 2 µM; 360,000 tested, 0.18% active; in the data active means activation above about 30%; further: 0% is about no effect
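In this calcium-flux screen, cells bearing human TRHR are dye-loaded with fluo-8, baselined for 10 cycles, then exposed to library compounds; positive kinetic calcium responses during the agonist phase mark hits, with TRH as control.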
TRHR enhancer-2 = confirmation of human TRH receptor allosteric enhancers. AID 493076. TRH receptor cell assay, enhancer confirmation qHTS. shares compounds with TRHR enhancer-1. activity change, negative = inhibition, % at 46.1 µM. 970 tested, under 10 active;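 further: compound effect scored on response to added TRH at EC20 of 10 nM; 0% is about no effect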
TRHR agonist-2 = human TRH receptor agonism confirmation; 970 tested, 8% active; Potency, µM (doses to about 46.1 µM), for the others: top-dose activation, most hits filed as activators; AID 493078; shares compounds with TRHR enhancer-1; TRHR-expressing cells, agonist activation read-out; further: potency means the concentration at half of the fitted maximal effect; 0% is about no effect; nearly all actives have a fitted effect of over 75% in size
* hit, by the source's call; ? = inconclusive; . = no result given. In the library only some 4.7% were active in any assay of this set; here they are far more common. Unless noted, the call rests on the fitted dose curve; in most records, active means well fitted curve in the direction sought with a large enough effect; inconclusive means small, poorly fitted or top-dose-only effect, or another doubt; inactive means no such curve, though single readings can be large; an effect the other way counts as inactive or inconclusive.

SMILES | TRHR enhancer-1 | D1 ag | D1 potentiator | D1 antag | TRHR agonist-1 | TRHR enhancer-2 | TRHR agonist-2
Cc1ccccc1C(=O)Nc1cc(S(=O)(=O)N2CCCCC2)ccc1N1CCN(C)CC1 | -1.1 | 5.4 | -1.8 | 5.4 | 0.4 | . | .
CCn1cc(CN2CCC(C(=O)Nc3cccc(-c4cscn4)c3)CC2)cn1 | 3.7 | 2.1 | 1.1 | -0.2 | 0.2 | . | .
CCC(=O)Nc1c(-c2ccc(C)cc2)nc2ccc(C)cn12 | 2.2 | -3.1 | 0.8 | 12.3 | -0.2 | . | .
O=C(NCc1cccnc1)c1nn(-c2ccc(Cl)cc2)nc1CO | -4.7 | -0.2 | 6.2 | 4.2 | -0.6 | . | .
O=Cc1ccc(-c2ccc(F)cc2)o1 | 4.6 | 0.3 | 7.5 | -2.9 | -0.4 | . | .
Fc1cccc(CNc2ncnc3ccc(-c4ccccc4Cl)cc23)c1 | 5.7 | 0.4 | 1.0 | -8.2 | 0.5 | . | .
CS(=O)(=O)N1CCN(C(=O)c2ccncc2)CC1 | -1.0 | 2.3 | 3.9 | -8.9 | 0.1 | . | .
CCC(c1nnnn1C(C)(C)CC)N(CCN1CCOCC1)Cc1cc2cc(C)ccc2[nH]c1=O (stereo not drawn) | 9.7 | 1.0 | 9.9 | -1.6 | 0.3 | . | .
COc1ccc(NC(=O)Cn2nnc(-c3ccccc3NS(=O)(=O)c3ccc(OC)cc3)n2)cc1 | 41.1* | 0.0 | -1.9 | 7.6 | 0.1 | 4.6 | -0.4%
COc1ccc(C2(C(=O)NC(C)C)CCCC2)cc1OC | 52.2* | 1.5 | 7.3 | -12.4 | -0.4 | -5.0 | -0.4%
C=CCn1cc(C(=O)N2CCN(C)CC2)c(=O)c2cc(S(=O)(=O)N(CC)CC)ccc21 | 52.8* | 2.7 | -6.0 | -14.5 | 1.0 | -4.5 | -0.6%
COc1cc(OC)cc(C(=O)Nc2cccnc2)c1 | 50.3* | 0.9 | 6.0 | 13.3 | -0.2 | -1.2 | 3.4%
O=C(Cc1ccccc1)Nc1sc2c(c1C(=O)Nc1ccc(Cl)cc1)CCOC2 | 3.5 | 0.6 | -0.5 | -1.3 | -1.8 | . | .
COc1ccccc1CNC(=O)c1cc2c(=O)oc3ccc(C)cc3c2s1 | -4.5 | 2.1 | -5.7 | -3.6 | 0.0 | . | .
CC(=Nc1cccc(O)c1)c1sc2ccccc2c1O | 14.0 | 67.8* | -6.8 | -28.2 | 29.1 | -2.5 | ?
COC(=O)c1ccc(/C=C/c2nc3ccccc3c(=O)[nH]2)cc1 | -5.6 | 0.2 | 4.4 | -12.1 | 38.3* | -1.5 | -0.7%
Nc1nc(SCC(=O)N2CCOCC2)[nH]c(=O)c1-c1ccccc1 | 65.5* | 2.6 | -0.7 | 6.6 | 0.6 | 6.8 | -0.1%
O=C(CSc1ccc(-c2cccnc2)nn1)N1CCCc2ccccc21 | 41.0* | -1.8 | -3.7 | 8.6 | 0.2 | -6.6 | -0.4%
Cc1ccc2c(CC(=O)OCC(=O)N(CC(C)C)c3c(N)n(Cc4ccccc4)c(=O)[nH]c3=O)coc2c1 | 49.2* | 4.0 | -3.0 | -16.5 | 0.4 | -0.4 | ?
CCOc1ccccc1N1CC(C(=O)Nc2cccc(S(=O)(=O)N3CCCCC3)c2)CC1=O (stereo not drawn) | 73.7* | 2.3 | -1.7 | -14.3 | 0.5 | -8.6 | 3.9%
O=C(Cn1cncn1)c1ccccc1Br | 43.7* | 0.6 | 0.3 | 1.5 | 0.3 | -1.1 | 1.4%
O=[N+]([O-])c1ccc2sc(SCc3nc4ccccn4c3Br)nc2c1 | 41.3* | 1.3 | -7.6 | -18.1 | -1.1 | -7.1 | 2.9%
CCOC(=O)c1[nH]c2ccccc2c1NC(=O)c1ccc(OC(C)C)cc1 | 0.9 | 2.4 | 1.2 | -3.3 | 0.0 | . | .
COc1ccccc1CNC(=O)C1CCN(S(=O)(=O)N2CCCCC2)CC1 | -2.5 | 0.5 | -3.7 | 6.7 | 0.2 | . | .
COc1ccc(CCCc2nnc(SCC(=O)Nc3ccccc3F)o2)cc1C | 0.5 | 15.3 | -1.6 | -30.0 | 0.6 | . | .
COc1ccc(N2C(=O)C(CC(=O)Nc3ccc(F)cc3)N(Cc3ccc4c(c3)OCO4)C2=O)cc1 (stereo not drawn) | -5.0 | -1.0 | 0.6 | 9.0 | 1.1 | . | .

Bioassay records from PubChem.
